Reference: PubChem BioAssay (NCATS)
Records with an inconclusive call do not appear. Where a call stands in place of a potency, no number is given. Activity calls are given as the source filed them. Calls follow the shape of the dose curve; as a rule, active = well fitted curve in the direction sought with a large enough effect; inconclusive = small, poorly fitted or top-dose-only effect, or another doubt; inactive = no such curve, though single readings can be large; an effect the other way counts as inactive or inconclusive. *1 amine or outer side, *2 acyl side, *3 side chain or, on linkers, in order; H or OH if unused. Where a SMILES comes first, the peptide text is derived from it. Bridges are numbered along the chain shown (N, C = ends). [ ]: non-standard residue; d: D form. The star is where a group is joined. pTerphenylCO(4''-OnC5H11) = CCCCCOc1ccc(-c2ccc(-c3ccc(C(=O)*)cc3)cc2)cc1; Orn(4R-OH,5R-OH) = O=C([C@H](C[C@@H](O)[C@@H](O)N[*:3])N[*:1])[*:2]; hTyr(3S-OH,4S-OH) = N[C@H](C(=O)O)[C@H](O)[C@@H](O)c1ccc(O)cc1; Pro(3S-OH,4S-Me) = C[C@H]1CN[C@H](C(=O)O)[C@H]1O; Hyp = O=C(O)[C@@H]1C[C@@H](O)CN1
Potency is read from the fitted curve at half-maximal effect.

Molecular target: N-terminal Xaa-Pro-Lys N-methyltransferase 1 (Homo sapiens) (UniProt Q9BV86)
Sequence (Q9BV86 whole entry, looked up): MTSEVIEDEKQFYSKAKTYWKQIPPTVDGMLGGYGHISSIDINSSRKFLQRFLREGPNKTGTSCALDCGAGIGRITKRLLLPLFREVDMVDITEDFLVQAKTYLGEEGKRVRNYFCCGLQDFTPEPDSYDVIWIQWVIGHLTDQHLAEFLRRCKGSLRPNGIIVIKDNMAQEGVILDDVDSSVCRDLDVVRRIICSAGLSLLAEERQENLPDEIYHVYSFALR
Experiment: Confirmatory qHTS for Inhibitors of N-terminal methyltransferase 1 (NTMT1): MTaseGlo Assay (AID 1645874); also: nearly all actives have a fitted effect of over 65% in size
Conditions: NTMT1 enzyme, MTase-Glo SAH luminescence; series mostly up to 100 µM
Procedure, shortened: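 NTMT1 (125 nM) preincubated 15 min with compound and 100 uM SAM, then 1 uM SPKRIA peptide added for 30 min at room temperature. SAH detected by MTase-Glo luminescence; normalized to no-enzyme and DMSO controls, fitted to 4-parameter Hill.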
With `O=C([C@@H]1CCCN(c2ccc3[nH]c(C4(n5cc(Cl)cn5)CC4)nc3n2)C1)N1CCCC1` the Potency was “inactive”. For `NCC(CNc1nc(Nc2cccc(NC(=O)N3CCCC3)c2)ncc1I)C(=O)c1cccs1` (centres undefined), the Potency was 22.4 µM (active). For `CCOc1ccc(Cc2nc(-c3c(C)nc4ccccn34)cs2)cc1`, the Potency was “inactive”. In the case of `CCCCCOc1ccc(-c2ccc(-c3ccc(C(=O)N[C@H]4C[C@@H](O)[C@@H](O)NC(=O)[C@@H]5[C@@H](O)[C@@H](C)CN5C(=O)[C@H]([C@@H](C)O)NC(=O)[C@H]([C@H](O)[C@@H](O)c5ccc(O)cc5)NC(=O)[C@@H]5C[C@@H](O)CN5C(=O)[C@H]([C@@H](C)O)NC4=O)cc3)cc2)cc1` ({pTerphenylCO(4''-OnC5H11)}-[Orn(4R-OH,5R-OH)]T[Hyp][hTyr(3S-OH,4S-OH)]T[Pro(3S-OH,4S-Me)]; lactam 1-C), the Potency is reported as “inactive”. With `C/C=C/C=C/C=C/C(=O)O[C@@H]1C=C2COC(=O)[C@]2(O)[C@@]2(C)CCCC(C)(C)[C@H]12` the Potency was “inactive”. For `O=C(Cc1c(F)cccc1F)Nc1cc(OCc2ccc(Cl)cc2)ccn1`, the Potency was “inactive”. With `COc1cccc(-c2cn(-c3ccc(CCN4CCC(O)CC4)cc3)c3ncnc(N)c23)c1` the Potency was 35.5 µM (active). In the case of `CN(C)CCCn1cc(C2=C(c3c[nH]c4ccccc34)C(=O)NC2=O)c2ccccc21`, the Potency is reported as 39.8 µM (active). With `O=c1nc(-c2ccccn2)sc2ccccc12` the Potency was “inactive”. For `CC[C@@H](C)Nc1cc(C(=O)NC2CC3CC[C@@H](C2)N3c2ccc(C(=O)C3CC3)cn2)c(C)cc1C(N)=O` (some centres undefined), the Potency was “inactive”. With `COc1cc(CCc2ccc(OCC=C(C)C)cc2)cc(OC)c1OC` the Potency was “inactive”. With `COc1c(C(C)C)c(O)c(O)c2c1C(OC)[C@H]1OC(=O)[C@@]23CCCC(C)(C)[C@H]13` (some centres undefined) the Potency was “inactive”. In the case of `C/C(=N\N=C(N)N)c1cc(NC(=O)CCCCCCCCC(=O)Nc2cc(/C(C)=N/N=C(N)N)cc(/C(C)=N/N=C(N)N)c2)cc(/C(C)=N/N=C(N)N)c1`, the Potency is reported as 20 µM (active). In the case of `CCCC1(CCC)CCC2(CCN(CCCN(CC)CC)C2)CC1`, the Potency is reported as 50.1 µM (active).

System: not listed separately
Experiment: Primary qHTS for inhibitors of nuclear receptor binding SET domain protein 2 (NSD2) in an isogenic RCH-ACV NSD2 p.E1099K mutant (9B) (AID 1645876); also: nearly all actives have a fitted effect of over 70% in size
Conditions: RCH-ACV (leukaemia line) NSD2 E1099K (9B) viability, CellTiter-Glo, 72 h; series mostly up to 44.9 µM
With `COC(=O)C[C@H]1[C@]2(C)C3=C(C)[C@H](c4ccoc4)C[C@H]3O[C@@H]2[C@H](O)C2[C@](C)(C(=O)OC)C=CC(=O)[C@@]21C` (some centres undefined) the Potency was “inactive”. In the case of `CC(C)(Cc1nc(-c2ccc(O)cn2)no1)C(=O)NC1=C(C(=O)O)CCCC1`, the Potency is reported as “inactive”. With `COc1ccnc(CS(=O)c2nc3cc(OC(F)F)ccc3[nH]2)c1OC` (centres undefined) the Potency was “inactive”. In the case of `NCC(CNc1nc(Nc2cccc(NC(=O)N3CCCC3)c2)ncc1I)C(=O)c1cccs1` (centres undefined), the Potency is reported as 1.15 µM (active). With `CCOC(=O)c1csc(Nc2ccc(Cl)cc2)n1` the Potency was 18.3 µM (active). In the case of `CCOc1ccc(Cc2nc(-c3c(C)nc4ccccn34)cs2)cc1`, the Potency is reported as 0.183 µM (active). In the case of `CCCCCOc1ccc(-c2ccc(-c3ccc(C(=O)N[C@H]4C[C@@H](O)[C@@H](O)NC(=O)[C@@H]5[C@@H](O)[C@@H](C)CN5C(=O)[C@H]([C@@H](C)O)NC(=O)[C@H]([C@H](O)[C@@H](O)c5ccc(O)cc5)NC(=O)[C@@H]5C[C@@H](O)CN5C(=O)[C@H]([C@@H](C)O)NC4=O)cc3)cc2)cc1` ({pTerphenylCO(4''-OnC5H11)}-[Orn(4R-OH,5R-OH)]T[Hyp][hTyr(3S-OH,4S-OH)]T[Pro(3S-OH,4S-Me)]; lactam 1-C), the Potency is reported as “inactive”. For `O=C1Nc2nc(-c3c(O)cccc3OCC3CC3)cc([C@@H]3CCCNC3)c2CO1`, the Potency was 5.78 µM (active). In the case of `C=C1CC2OC(=O)C(COC)C2C(OC(=O)/C(C)=C\C)CC2(C)OC1=CC2=O` (centres undefined), the Potency is reported as 3.58 µM (active). With `C/C=C/C=C/C=C/C(=O)O[C@@H]1C=C2COC(=O)[C@]2(O)[C@@]2(C)CCCC(C)(C)[C@H]12` the Potency was 2.82 µM (active). For `CCNC1(C(N)=O)CN(c2nc(C)nc3c(-c4ccc(Cl)cc4)c(-c4ccccc4Cl)nn23)C1`, the Potency was 20.5 µM (active). For `O=C(Cc1c(F)cccc1F)Nc1cc(OCc2ccc(Cl)cc2)ccn1`, the Potency was 18.3 µM (active). With `C[C@@H]1C[C@H]2O[C@@]3(O[C@@H]2C(C)(C)O)C(O)[C@@]2(C)C4CCC5C(C)(C)[C@@H](O[C@H]6OC[C@H](O)[C@@H](O)[C@@H]6O)CC[C@@]56C[C@@]46CC[C@]2(C)C13` (some centres undefined) the Potency was “inactive”. For `CC1=C(c2ccc(NC(=O)c3c(F)cccc3F)cc2)CN(c2nccs2)CC1`, the Potency was “inactive”. With `COc1cccc(-c2cn(-c3ccc(CCN4CCC(O)CC4)cc3)c3ncnc(N)c23)c1` the Potency was 1.63 µM (active).
